Experimental data from PubChem BioAssay (NCI).
Compounds without any hit were thinned out: in the full panel of roughly 83,000, 20% have a hit.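 Each cell line was grown in a 96-well plate and treated with one concentration of compound for 48 hours. Values below 10 were considered active.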 Active and inactive are the calls of the source.

Columns and labels:
Assay in all cases: NCI-60 one-dose screen, 48 h (100 = growth as untreated, 0 = no growth, -100 = all killed)
Details in all cases: 10 µM unless noted
[1] = tested on: HCT-15 colon
[2] = tested on: HT29 colon
[3] = tested on: SNB-75 CNS
[4] = tested on: SNB-19 CNS
[5] = tested on: U251 CNS
[6] = tested on: PC-3 prostate
[7] = tested on: SK-MEL-5 melanoma
[8] = tested on: UACC-62 melanoma
[9] = tested on: LOX IMVI melanoma
[10] = tested on: SK-MEL-28 melanoma

Measured: growth

COC(=O)[C@@H](C)C[C@H](Cc1ccccc1)NC(=O)c1csc([C@@H](C[C@H](C(C)C)N(C)C(=O)[C@H](C)NC(=O)[C@H]2CCCN2C)OC(C)=O)n1
inactive: [1] 57.7% | [2] 11.5% | [3] 30.7% | [4] 51% | [5] 24.8% | [6] 36.4% | [7] 22.3% | [8] 45.6% | [9] 38.4% | [10] 70.1%

C[CH2][Sn]([Cl])([Cl])[CH2]C.Oc1ccccc1C=NCCN=Cc1ccccc1O
inactive: [1] 104% | [2] 108% | [3] 121% | [4] 106% | [5] 93.5% | [6] 89.8% | [7] 99.5% | [8] 93.8% | [9] 72.2% | [10] 124%

Cc1ccc2c(C(C[N+](=O)[O-])c3cccs3)c(-c3ccccc3)[nH]c2c1 (stereo not given)
inactive: [1] 20% | [4] 37.8% | [5] 21% | [6] 28% | [7] 36.3% | [8] 38.3% | [9] 31.7% | [10] 49.4%
active: [2] 9.87% | [3] -37.2%

COC(=O)[C@@H](C)C[C@H](Cc1ccccc1)NC(=O)c1csc([C@@H](C[C@H](C(C)C)N(C)C(=O)[C@@H](NC(=O)[C@H]2CCCCN2C)c2ccc(F)cc2)OC(C)=O)n1
inactive: [1] 15.5% | [3] 30.7% | [4] 74.8% | [6] 15.8% | [8] 40% | [10] 49.6%
active: [2] 6.87% | [5] 4.87% | [7] -46.3% | [9] 7.62%

CN(C)CCCOc1ccc2c(c1)c(C(=O)C(=O)NCCO)cn2Cc1ccccc1
inactive: [1] 105% | [2] 107% | [3] 97.4% | [4] 102% | [5] 96.4% | [6] 105% | [7] 99.8% | [8] 100% | [9] 93% | [10] 118%

CCC1(C)CC(CCNCc2ccccc2O)(c2ccc(C)cc2)CCO1 (stereo not given)
inactive: [1] 98.3% | [2] 107% | [3] 91.8% | [4] 102% | [5] 99.1% | [6] 99.1% | [7] 97.7% | [8] 103% | [9] 99.8% | [10] 106%

CNC(=O)Oc1ccc(C(C)(C)C)cc1OC(=O)NC
inactive: [1] 90.5% | [2] 88.8% | [3] 91% | [4] 101% | [5] 92.3% | [6] 94% | [7] 98.9% | [8] 99.6% | [9] 92.4% | [10] 107%

COC(=O)[C@@H](C)C[C@H](Cc1ccccc1)NC(=O)c1csc([C@@H](C[C@H](C(C)C)N(C)C(=O)[C@@H](NC(=O)[C@H]2CCCCN2C)C2CCCCC2)OC(C)=O)n1
active: [2] -0.416% | [3] 5.81% | [5] -19.4% | [6] 5.7% | [7] -56.2%
inactive: [1] 10.8% | [4] 64.5% | [8] 36.3% | [9] 12.5% | [10] 38%

CCCCOc1ccc(C(N)Cc2ccccc2)cc1 (stereo not given)
inactive: [1] 84.9% | [2] 75.4% | [3] 71.2% | [4] 97% | [5] 88.1% | [6] 79.5% | [7] 92.8% | [8] 105% | [9] 80% | [10] 105%

CN1CCC(O)(c2ccc(F)cc2)C(C(=O)c2ccc(F)cc2)C1 (stereo not given)
inactive: [1] 107% | [2] 122% | [3] 113% | [4] 95.1% | [5] 107% | [6] 98.4% | [7] 102% | [8] 100% | [9] 94.3% | [10] 121%

NC(=Nc1ccccc1)N[N+](=O)[O-]
inactive: [1] 105% | [2] 100% | [3] 87.5% | [4] 96.9% | [5] 111% | [6] 94.2% | [7] 103% | [8] 94% | [9] 103% | [10] 105%

CC[C@H](C)[C@H](NC(=O)[C@H]1CCCCN1C)C(=O)N(C)[C@H](C[C@@H](OC(C)=O)c1nc(C(=O)N[C@@H](Cc2ccccc2)C[C@H](C)C(=O)OC)cs1)C(C)C
inactive: [3] 31.8% | [4] 31.4% | [5] 11.8% | [6] 23.7% | [8] 43.6% | [10] 53.6%
active: [1] 5.1% | [2] -3.46% | [7] -69.5% | [9] 8.61%

N#C[S-].[Au+].c1ccc(CN2[CH-]N(Cc3ccccc3)C(c3ccccc3)=C2c2ccccc2)cc1
inactive: [1] 13.8% | [3] 43.6% | [4] 16.1% | [10] 20.8%
active: [2] 7.04% | [5] 5.57% | [6] 7.2% | [7] -36.5% | [8] 3.87% | [9] 7.61%

COC(=O)CCc1c[nH]c2ccc(N(CCCl)CCCl)cc12
inactive: [1] 64.9% | [2] 59.3% | [3] 49% | [4] 54% | [5] 40.1% | [6] 65.3% | [7] 52% | [8] 49.3% | [9] 29.7% | [10] 91.1%

COC(=O)CC12CC(NC(=O)c3csc([C@@H](C[C@H](C(C)C)N(C)C(=O)[C@@H](NC(=O)[C@H]4CCCCN4C)C(C)C)OC(C)=O)n3)(C1)C2
inactive: [1] 11.8% | [3] 59% | [4] 37.8% | [5] 17.3% | [6] 30.2% | [8] 49.7% | [9] 23.3% | [10] 59.4%
active: [2] 5.49% | [7] -30.2%

C/C(=C\c1ccn(-c2ccccc2N)n1)[C@@H]1C[C@@H]2O[C@]2(C)CCC[C@H](C)[C@H](O)[C@@H](C)C(=O)C(C)(C)[C@@H](O)CC(=O)O1
active: [3] -4.54%
inactive: [1] 16.6% | [2] 15.1% | [4] 29.1% | [5] 27.2% | [6] 14.3% | [7] 12.2% | [8] 19.9% | [9] 28.5% | [10] 58.8%

O=C1NC(=O)C(=Cc2cn(C(=O)c3ccccc3)c3ccccc23)C(=O)N1
inactive: [1] 101% | [2] 97% | [3] 73.1% | [4] 97.6% | [5] 102% | [6] 79.4% | [7] 92.3% | [8] 85.9% | [9] 90.8% | [10] 111%

COc1ccc(S(=O)(=O)N(Cc2ccc3c(c2)C=CC(C)(C)O3)c2ccccc2)cc1OC
inactive: [1] 74.9% | [2] 72.9% | [3] 83.1% | [4] 93.7% | [5] 89.1% | [6] 73.7% | [8] 79.1% | [9] 74.2% | [10] 67.9%
active: [7] 3.42%

COc1ccc(/C=C\c2cc(OC)c(OC)c(OC)c2)cc1OCC(=O)Nc1nc2ccc(C(F)(F)F)cc2s1
inactive: [1] 15.2% | [2] 92.6% | [4] 33.7% | [5] 18% | [6] 31.5% | [7] 16.8% | [8] 32.1% | [10] 32.9%
active: [3] -6.34% | [9] 9.35%

CC(=O)[O][Hg][O]C(C)=O
inactive: [1] 93.8% | [2] 73.8% | [3] 72.6% | [4] 110% | [5] 84.6% | [6] 86.3% | [7] 102% | [8] 97.2% | [9] 70.9% | [10] 106%

O=C(Nc1ccc(Br)cc1)c1cc(Br)cc(Br)c1O
active: [1] -14.6% | [3] -10.5% | [5] 6.11% | [6] 9.67% | [7] -71% | [8] -14.2% | [9] -7.5%
inactive: [2] 23.5% | [4] 11% | [10] 33.7%
